Rows were chosen to be rich in hits. Some 8.7% of all compounds tested hit in one or more screens of this group.
Vaccinia Venus: inhibitors of vaccinia virus (Venus reporter); Vaccinia virus Venus reporter expression, fluorescence; Potency, µM (series often up to 36.5 µM), for the others: top-dose activity change, negative = inhibition, actives largely listed as inhibitors; 0.46% of 330,000 active; AID 720580; calls by dose curve; tested in A549 cells; also: nearly all actives have a fitted effect of over 30% in size
Pf growth 48h: P. falciparum growth inhibition at 48 hours (one generation). P. falciparum luciferase growth in erythrocytes, 48 h. Potency, µM (titrated, usually from 28.7 µM), for the others: at the highest dose activity change, negative = inhibition, hits mostly inhibitors. 5.9% of 310,000 active. AID 504832
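Luminescence readout; reporter = integrated firefly luciferase in P. falciparum. RBC culture at 2% hematocrit, 0.1% parasitemia final, 37 C/5% CO2; decreased signal taken as growth inhibition.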
Vaccinia mCherry: vaccinia inhibition (mCherry reporter). Vaccinia virus mCherry reporter infection, fluorescence. Potency, µM (titrated, usually from 36.5 µM), without a hit: top-dose activity change, negative = inhibition, most hits filed as inhibitors. 0.63% of 310,000 active; calls by dose curve; tested in A549 cells; also: nearly all actives have a fitted effect of over 35% in size
Pf growth 96h: inhibits malaria parasite growth, 96 h; 6.9% of 320,000 active; Potency, µM (doses to about 28.7 µM), for inactives: top-dose activity change, negative = inhibition, usual class: inhibitors; P. falciparum luciferase reporter growth, 96 h
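Two parasite generations (96 h, 37 C, 5% CO2) of compound exposure in infected erythrocytes (0.05% parasitemia, 2% hematocrit). Luciferase-reporter P. falciparum; decreased luminescence indicates inhibited growth, aimed at apicoplast-acting delayed death.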
AMA1-RON2 inh: disrupts binding of P. falciparum AMA1 to RON2. AlphaScreen AMA1-biotinylated RON2 peptide binding. Potency, µM (titrated, usually from 58.2 µM), for inactives: at the highest dose activity change, negative = inhibition, actives largely listed as inhibitors. 0.2% of 360,000 active. AID 720542;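 also: 0% = vehicle wells and -100% = peptide control; nearly all actives have a fitted effect of over 45% in size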
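AMA1 (3D7) with his tag at 25 nM final met compounds first, then biotinylated RON2 peptide at 25 nM; detection used donor plus acceptor beads, 10 µg/mL apiece, read by AlphaScreen after 30 min at room temperature.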
An asterisk follows results filed as active; i = inactive; ? = inconclusive; . = no result given; [ ] = dose if it differs, or a comment. Unless noted, calls follow the shape of the dose curve; as a rule, active = well fitted curve in the direction sought with a large enough effect; inconclusive = small, poorly fitted or top-dose-only effect, or another doubt; inactive = no such curve, though single readings can be large; an effect the other way counts as inactive or inconclusive. Unless noted, % is scaled to controls: 0 for no effect and ±100 for the full control effect; potency is read from the fitted curve at half-maximal effect.

SMILES | Vaccinia Venus | Pf growth 48h | Vaccinia mCherry | Pf growth 96h | AMA1-RON2 inh
COc1ccc2nc(NC(=O)c3cc(=O)c4cc(C)cc(C)c4o3)sc2c1 | -0.7% | . | 9.6% | . | .
O=C(NC1CC1)C1=C[C@H](c2csc3ccccc23)C[C@H](OCCCCO)O1 | -14.5% | ? | i | -12.6% | 9.5%
CC1OC(OC2CCC3(C)C(CCC4C3CC(O)C3(C)C(C5=CC(=O)OC5)CCC43O)C2)CC(O)C1OC1CC(O)C(OC2CC(O)C(OC3OC(CO)C(O)C(O)C3O)C(C)O2)C(C)O1 (stereo not given) | . | -17.0% | . | ? | .
COc1cccc(N(CC(=O)NCCSCc2ccco2)S(=O)(=O)c2ccccc2)c1 | -20.1% | ? | -15.7% | ? | -27.5%
COc1ccc(OC)c(C2=NOC(C(=O)N3CCCc4ccccc43)C2)c1 (stereo not given) | . | 4.9% | . | . | 1.7%
O=C(c1ccc2ncsc2c1)N1CCCCC1 | 5.1% | 15.1% | -3.0% | -12.1% | -0.7%
O=C(O)C(c1ccccc1)N1C(=O)c2cccc3cccc(c23)C1=O (stereo not given) | . | -17.1% | . | 1.47µM* | -2.0%
CC1=C(C(=O)OCC2CCCO2)C(c2cccc(C(F)(F)F)c2)C2=C(CC(c3ccco3)CC2=O)N1 (stereo not given) | . | 13.1µM* | . | . | 11.5%
C[C@@H]1O[C@@H](Oc2c(-c3cc(O)c(O)c(O)c3)oc3cc(O)cc(O)c3c2=O)[C@H](O)[C@H](O)[C@H]1O | -1.8% | 13.1µM* | -25.1% | ? | -20.5%
COc1ccc(OC)c(NC(=O)CCn2cccn2)c1 | -6.6% | . | -5.2% | . | .
COc1ccccc1N(CC(=O)NCc1ccco1)S(=O)(=O)c1ccc(C)cc1 | -8.3% | -26.0% | -18.7% | 69.1% | -20.6%
O=S(=O)(c1ccccc1F)N1CCN(c2nc(-c3cccnc3)nc3ccccc23)CC1 | . | 11.7µM* | . | ? | 7.6%
Cc1ccc(N(CC(=O)NCc2ccccc2Cl)S(=O)(=O)c2c(C)noc2C)cc1 | -6.7% | ? | ? | ? | -8.0%
CCCNC(=O)Cn1c(=O)oc2cc(S(=O)(=O)N3CCCC3)ccc21 | -11.0% | 17.8% | 6.2% | 14.3% | -5.8%
Cc1ccc(C2=NC(=O)/C(=C/c3cc(O)c(O)c(Br)c3)S2)cc1 | -7.5% | 10.4µM* | ? | 35.2% | ?
CCCCn1c(N)c(N(CC(C)C)C(=O)C2CCN(S(=O)(=O)c3ccc(F)cc3)CC2)c(=O)[nH]c1=O | -2.3% | ? | -9.0% | ? | 11.8%
COC(=O)c1ccccc1NC(=O)c1cnc(Nc2ccc(OC)cc2)c2ccccc12 | -16.8% | . | -3.3% | . | .
O=S(=O)(c1ccc(F)cc1)N1CCN(C(=S)NC2CC2)CC1 | . | 2.62µM* | . | ? | 0.0%
Cc1ccc(N(CC(=O)NCCSCc2ccco2)S(=O)(=O)c2ccc(C)cc2)cc1 | -18.3% | ? | ? | 6.57µM* | -9.9%
COc1ccc(NC(=O)C2=C(C)Nc3ncnn3C2c2ccc(O)cc2)cc1 (stereo not given) | 2.2% | . | 8.9% | . | .
COc1ccc(C(=O)Nc2ccc(SC(F)F)cc2)cc1 | -12.5% | 313.4% | -17.6% | 192.6% | -4.7%
CCN1c2ccccc2-c2nc3ccccc3n2C1c1ccncc1 (stereo not given) | -11.4% | 5.22µM* | . | 10.4µM* | 7.4%
CCOC(=O)C1=NN(c2ccc(C)cc2)CC1C(=O)OC (stereo not given) | -9.2% | 12.4% | -2.8% | 5.86µM* | 47.5%
CCOc1ccc(N(CC(=O)NCCOc2ccc(C)cc2)S(=O)(=O)c2ccccc2)cc1 | -15.4% | 10.4µM* | i | ? | 2.2%
CC1CCCN(C(=O)c2ccc(CSc3nc4ccncc4n3Cc3ccccc3)cc2)C1 (stereo not given) | -17.9% | . | -24.5% | . | .
SMILES | Vaccinia Venus | Pf growth 48h | Vaccinia mCherry | Pf growth 96h | AMA1-RON2 inh
O=c1c2c3c(sc2n(CCN2CCCCC2)c(=O)n1Cc1ccco1)CCCCC3 | . | . | . | 2.62µM* | -2.7%
CCOc1ccccc1NC(=O)CN1C=NS(=O)(=O)c2ccccc21 | -14.0% | . | -10.9% | . | .
Cc1ccc(S(=O)(=O)N(CC(=O)NCc2ccncc2)C2CCCCC2)cc1 | -17.1% | ? | -28.3% | 8.28µM* | -0.9%
COc1ccc(-n2ccn(Cc3ccccc3Cl)c(=O)c2=O)cc1OC | -9.3% | . | -9.7% | . | .
Cc1noc(C)c1S(=O)(=O)N(CC(=O)O)c1ccc2c(c1)OCO2 | 25.5% | 43.7% | . | 5.86µM* | -5.4%
CC(=O)Nc1ccccc1-c1nc(CNC(=O)c2cc(C)ccc2C)c(C)o1 | 12.0% | . | -5.0% | . | .
O=[N+]([O-])c1cccc(-c2c(-c3ccccc3)ncc3cc(F)ccc23)c1 | -15.5% | ? | -4.6% | ? | ?
CCC(C)(C)C1CCC(NC(=O)c2ccc(S(=O)(=O)N3CCOCC3)cc2)CC1 (stereo not given) | . | 10.4µM* | . | 14.7µM* | -1.0%
C[C@@H]1C[C@H]2OC(=O)C3(CO3)[C@H]2[C@H](O)[C@]2(C)C(=O)C3OC3[C@@H]12 (stereo not given in full) | . | 11.7µM* | . | ? | .
CC1=C(C(=O)Nc2ccccc2)C(c2ccccc2Cl)n2ncc(C(=O)Nc3cccc(C)c3)c2N1 (stereo not given) | -17.8% | . | -2.9% | . | .
Nc1c(S(=O)(=O)c2ccccc2)c2nc3ccccc3nc2n1Cc1ccco1 | . | ? | . | 11.7µM* | 11.3%
Cc1ccc(OC(C)C(=O)Nc2cc(C)on2)cc1 (stereo not given) | -5.9% | 15.2% | -14.2% | 4.65µM* | -3.2%
O=C(COc1ccc2c(c1)C(=O)CC1(CCCCC1)O2)NCc1ccccn1 | -14.4% | ? | i | ? | 56.9%
Cc1ccc(-n2ncc3c(N4CCN(Cc5ccccc5)CC4)ncnc32)cc1Cl | -11.0% | . | -3.2% | . | .
O=Cc1c(Sc2ccccn2)nc2ccccn2c1=O | -12.6% | ? | -25.1% | ? | 0.0%
COc1ccc(OCc2n(CC(=O)OC3CC(C)CCC3C(C)C)c3ccccc3[n+]2C)cc1 (stereo not given) | 0.0%[7.34 µM] | 1.04µM* | i[7.34 µM] | ? | 0.4%
COC(=O)C1CCN(Cc2ccc(OCCCN3CCN(c4ccc([N+](=O)[O-])cc4)CC3)cc2)CC1 | -9.5% | 2.33µM* | ? | 10.4µM* | -8.0%
CCOC(=O)c1ccc(NC(=O)c2sc3nc4n(c(=O)c3c2C)CCC4)cc1 | -20.1% | ? | -12.7% | 14.7µM* | 16.0%
O=C(NC1CCCCC1)n1c(=O)oc2ccc(Cl)cc21 | -18.4% | 19.8% | i | 14.2% | 7.9%
Cc1nnc2sc(SCc3ccccc3)nn2c1=O | . | 10.4µM* | . | ? | .
CC1CCc2nc3ncn(CC(=O)Nc4cccc(C#N)c4)c(=O)c3cc2C1 (stereo not given) | -4.6% | . | -12.5% | . | .
COc1ccc(OC)c(CC2C(=O)Nc3ccc(Br)cc32)c1 (stereo not given) | -26.6% | . | -18.4% | . | .
CN1CCN(C(c2ccccc2Cl)c2sc3nc(-c4ccco4)nn3c2O)CC1 (stereo not given) | -5.1% | . | i | . | .
Cc1ccccc1Cn1c(=O)n(Cc2ccc3c(c2)OCO3)c(=O)c2oc3ccccc3c21 | -6.3% | . | -8.3% | . | .
COc1cc(=O)n2c(c1C(=O)NC(C)c1ccco1)CCN(CC=C(C)C)CC2 (stereo not given) | -11.4% | . | -10.2% | . | .
CCOC(=O)c1sc2ccccc2c1S(=O)(=O)N1CCN(c2cccc(C)c2C)CC1 | -3.4% | . | -9.3% | . | .
CCCOc1ccccc1C1NC(=O)NC(C)=C1C(=O)OCCOC (stereo not given) | -17.6% | -5.4% | . | . | -4.6%

Screening data from PubChem.
